Source: PubChem BioAssay (several laboratories)
This is a sample that favours compounds with a hit; in the whole collection about 5.4% have one here.
NR0B1 inh: DAX1 (NR0B1) inhibitors, primary screen, cell-based, HEK293, Gal4-DAX1, luciferase luminescence; Nuclear receptor subfamily 0 group B member 1 (Homo sapiens), P51843; AID 504766, 2011; HEK293 Gal4-DAX1 luciferase reporter; inhibition, % at 6.75 µM; hit rate 0.99% among 340,000;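 active = inhibition above the mean over all tested compounds plus 3 SD, cut at about 4.2% in these data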;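 also: 0% = DAX1-transfected cells with DMSO and 100% = empty-vector control cells with DMSO; inhibition shows as a rise in luminescence from relieved DAX1 repression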
Target sequence (P51843 207-470 limits assumed): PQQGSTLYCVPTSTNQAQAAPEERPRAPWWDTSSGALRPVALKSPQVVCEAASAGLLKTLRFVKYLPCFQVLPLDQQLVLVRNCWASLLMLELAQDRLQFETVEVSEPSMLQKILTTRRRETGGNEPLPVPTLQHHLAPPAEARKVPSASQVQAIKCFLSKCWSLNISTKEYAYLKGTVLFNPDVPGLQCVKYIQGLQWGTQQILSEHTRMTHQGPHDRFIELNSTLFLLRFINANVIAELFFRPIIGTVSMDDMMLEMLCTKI
HSF-1 act: HSF-1 activators, primary screen, NIH3T3-HGL cells, MG132 stress, luminescence, single point; NIH3T3-HGL HSF-1 luciferase reporter, 8 h; 100% = twice DMSO control signal; activation, % at 9 µM; hit rate 1.7% among 300,000;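 active = mean replicate activation of at least 50% with a set share of replicates each reaching 50%; inconclusive = only one of those two conditions met; inactive = mean below 50% and too few replicates reaching it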;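 also: 0% = median of the neutral control wells and 100% = twice that signal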
HSF1 inh: HSF1 inhibitors in luciferase reporter cells, primary screen, cell-based, NIH3T3, luminescence; NIH3T3-HGL HSE-luciferase, MG132-induced, luminescence 8 h; stronger effect = lower value; activity change, negative = inhibition, % at 7.5 µM (by protocol); hit rate 0.77% among 300,000;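 active = more than half of replicate wells show activity change below -50%, luminescence cut by over half; inconclusive = some wells, but at most half, below -50%; inactive = no replicate well below -50%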;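 also: luciferase reports HSF-1 transcriptional activity via heat shock element; 0% = median of DMSO wells and -100% = zero luminescence signal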
GAA850 FXN act: FXN promoter activators, primary screen, cell-based, luciferase luminescence, HEK293 lucGAA850; HEK293 lucGAA850 FXN promoter luciferase reporter, 24 h; percent of 10 µM SAHA response; activation, % at 6 µM; hit rate 0.56% among 360,000; AID 540364, 2011;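 active = activation above the average of all compounds screened plus 3 SD, cutoff fixed separately per campaign, cut at about 7.5% in these data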;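 also: 0% = DMSO wells and 100% = 10 µM SAHA wells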
AHR act: AHR activators, primary screen, cell-based, luminescence, luciferase reporter, human; Aryl hydrocarbon receptor (Homo sapiens), P35869; AHR-responsive luciferase reporter cells; activation, % at 5 µM; hit rate 2.5% among 320,000; in the data active = activation above about 47%;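 also: 0% = vehicle wells and 100% = reference agonist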
GAA30 counter: GAA30 FXN promoter activators, confirmation, counter-screen for GAA850 frataxin promoter activator project, cell-based, luminescence, HEK293, lucGAA30, triplicate; shares compounds with GAA850 FXN act; HEK293 lucGAA30 FXN promoter luciferase, 24 h; DMSO = 0%, 5 µM ipriflavone = 100%; activation, % at 6 µM; hit rate 66% among 1,900;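 active = mean activation above the mean of solvent-only control wells plus 3 SD, cut at about 22% in these data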;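 also: counterscreen of GAA850 promoter hits where activity marks nonselective or luminescence artifacts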
GAA850 confirm: FXN GAA850 promoter activators in reporter cells, confirmation, cell-based, luminescence, HEK293 lucGAA850, triplicate; shares compounds with GAA850 FXN act; HEK293 lucGAA850 FXN promoter luciferase reporter, 24 h; 100% = activation by SAHA; activation, % at 6 µM; hit rate 86% among 1,900;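 active = mean activation above a set limit taken from the primary screen, cut at about 8% in these data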;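 also: 0% = DMSO wells and 100% = 10 µM SAHA wells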
The depositor's hits bear a star; ? = inconclusive; . = not tested or not shown.

SMILES	NR0B1 inh	HSF-1 act	HSF1 inh	GAA850 FXN act	AHR act	GAA30 counter	GAA850 confirm
Cc1cc(C)cc(OCC(=O)N2N=C(C(F)(F)F)CC2(O)C(C)(C)C)c1 (stereo unspecified)	0	2	-5	3	12	.	.
CCN1CCCC1CNC(=O)c1ccc2c(c1)NC(=O)/C(=C\c1ccc(OC)c(OC)c1)S2 (stereo unspecified)	2	-9	-6	7.7*	2	16	7
Cc1ccc(NC(=O)c2ccoc2C)cc1C	0	29	5	2	11	.	.
Cc1cc(C)nc(SC2c3cccc4cccc(c34)C2NS(=O)(=O)c2ccccc2)n1 (stereo unspecified)	-1	39	12	8.6*	9	15	14*
CCOc1ccc(S(=O)(=O)Nc2ccccc2C(=O)Nc2ccccc2N2CCOCC2)cc1	0	6	3	8.3*	1	19	11*
O=C(N/N=C/c1ccccn1)c1ccccc1	-1	23	-5	4	10	.	.
COc1ccc(NC(=O)CCCN2C(=O)CCC2=O)cc1Cl	0	-7	5	-3	1	.	.
COc1cc2c(O)c3c(c(-c4ccc5c(c4)OCO5)c2cc1OC)C(=O)OC3	-1	-10	1	20*	1	-8	27*
Cc1cccc(C(=O)NCCNc2nc3cc(C)c(C)cc3cc2C)c1	1	-1	-4	2	35	.	.
COc1ccc(-c2cc(C(=O)NCC3CCCO3)c3cc(C)ccc3n2)cc1 (stereo unspecified)	-1	-42	-26	7.6*	6	68*	22*
COc1cccc(C(=O)Nc2cc(NC(=O)c3cccs3)ccc2C)c1OC	-2	-5	-14	1	15	.	.
COCCOC(=O)c1c(C)oc2ccc(NS(=O)(=O)c3cccs3)cc12	0	0	8	8.6*	-1	19	6
CCCn1nc(NC(=O)c2ccco2)c2cc3ccccc3nc21	0	2	1	2	22	.	.
COc1ccc(/C=C/c2cccc[n+]2C)c(O)c1	-1	-13	-6	0	-4	.	.
O=C(O)C(Oc1ccc(Cl)cc1)c1ccc(Cl)cc1 (stereo unspecified)	0	.	.	0	.	.	.
O=C(Nc1nc2ccccc2[nH]1)c1ccc(F)cc1	-2	9	11	1	11	.	.
Cc1nnc(SCC(=O)Nc2ccc(N3CCN(S(C)(=O)=O)CC3)cc2)o1	0	1	-4	1	0	.	.
O=C(Nc1ccc(Br)cn1)c1cccc(C(=O)Nc2ccc(Br)cn2)c1	-1	1	0	3	14	.	.
COC(=O)c1c(C)[nH]c(C(=O)CSc2ccc(Cl)cc2)c1C	0	91*	55	8.3*	30	114*	35*
O=C(NCc1ccco1)c1ccc(Cn2c(=O)c3ccccc3n(Cc3cccc(Cl)c3)c2=O)cc1	0	20	16	11*	1	13	6
Cc1cc(C)c(C#N)c(SCc2nnc(-c3ccccc3[N+](=O)[O-])o2)n1	0	36	20	8.9*	5	108*	41*
COc1cccc(NC(=O)Nc2cc(C)ccc2F)c1	0	8	10	8.2*	18	80*	25*
Cc1nn2c(nc(N3CCCCC3)c3ccccc32)c1C=O	-2	-28	-20	9.5*	0	-3	12*
C/C(=N\NC(=O)c1sccc1C)c1ccncc1	2	28	19	8.2*	21	82*	32*
COc1ccccc1NC(=O)C(C)Sc1nc(-c2ccccc2)cn1N (stereo unspecified)	-1	.	.	-2	5	.	.
SMILES	NR0B1 inh	HSF-1 act	HSF1 inh	GAA850 FXN act	AHR act	GAA30 counter	GAA850 confirm
O=C(Nc1nc2ccccc2[nH]1)C1CCCC1	1	19	15	10*	17	86*	26*
Cc1cc(C(C)(C)C)cc(C)c1CCNC(=O)c1ccc[n+]([O-])c1	-1	7	4	-5	1	.	.
CCC1CCCCN1S(=O)(=O)c1ccc(NC(=O)c2ccncc2)cc1 (stereo unspecified)	-2	2	0	-3	3	.	.
COC(=O)c1c(NC(=O)Cc2cccs2)sc(C(=O)N2CCCCC2)c1C	1	-9	-1	9.2*	2	8	9.3*
COc1ccc(C(=O)Nc2ccccc2C(=O)N/N=C/c2ccccn2)cc1OC	.	1	-6	10*	41	-110	-32
O=C(Nc1cc2c(cc1Cl)OCCCO2)c1ccccc1	1	34	6	8.8*	-2	107*	41*
NNC(=O)c1cccc(COc2ccc(Br)cc2)c1	-4	-41	-35	4	2	.	.
Cc1ccc(S(=O)(=O)N2CCN(C(=O)CCc3c[nH]c4ccccc34)CC2)c(C)c1	0	.	.	-2	17	.	.
CC(c1nc2ccccc2c(=O)[nH]1)N(C)c1ccc2ccccc2c1 (stereo unspecified)	-1	29	10	-5	22	.	.
Cc1cc(C(=O)N/N=C/c2ccc(Cl)c([N+](=O)[O-])c2)c(C)n1-c1ccc(F)cc1	1	24	1	9.1*	13	-3	12*
Cc1ccc(NC(=O)c2oc3ccccc3c2NC(=O)C2CCCO2)cc1C (stereo unspecified)	2	23	15	8.0*	74*	106*	38*
COc1ccc(C(=O)/C=C/C(=O)N(CC(=O)NC2CCCCC2)Cc2ccccc2OC)c(O)c1	0	38	15	-1	.	.	.
CCOC(=O)c1cnc2c(c(C)nn2C)c1Oc1ccc(Cl)cc1	0	16	-2	3	-1	.	.
CCc1ccccc1NC(=O)CNC(=O)CCNC(=O)Nc1ccccc1	1	.	.	0	0	.	.
CC(=O)N1CC(=O)N=C1SCC(=O)Nc1nc(C)c(-c2ccccc2)s1	-1	13	3	8.0*	11	44*	22*
COc1cccc(/C=C/C(=O)OCC(=O)N2c3ccccc3NC(=O)C2(C)C)c1	1	-2	2	-1	2	.	.
Cc1ccc(NC(=O)C2Cc3ccccc3C(=O)O2)cc1 (stereo unspecified)	0	.	.	8.3*	16	86*	33*
Cn1c(Cn2c(=O)sc3ccccc32)nnc1SCC(=O)NC1CCCCC1	2	20	4	-1	-2	.	.
CN(C)c1ccc(/C=N/OC(=O)Nc2ccccc2Cl)cc1	2	-18	-11	2	2	.	.
